Measurements taken from PubChem BioAssay.
Activity calls are given as the source filed them.

What was measured:
[1] = small molecules captured by biotinylated probe aFSTL3 – biochemical, small-molecule microarray, fluorescence 635/667, stem cell growth factor project, primary screen (AID 1064); settings: higher = more signal;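 also: measures binding of the biotinylated anti-FSTL3 antibody to printed compounds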
[2] = binders from COS7 lysate, DM2A8 probe, primary screen, torsin A project, cell lysate, small-molecule microarray, fluorescence 635/667 (AID 1065); settings: higher = more signal, COS7 lysate expressing mutant human TOR1A
[3] = small molecules captured by biotinylated probe aFGF2 – biochemical, small-molecule microarray, fluorescence 635/667, stem cell growth factor project, primary screen (AID 1067); settings: higher = more signal;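 also: measures binding of biotinylated aFGF2 protein to printed compounds on slides; z-score merges feature fluorescence and signal-to-noise across triplicate slides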
[4] = small molecules captured by biotinylated probe aFGF10 – biochemical, small-molecule microarray, fluorescence 635/667, stem cell growth factor project, primary screen (AID 1071); settings: higher = more signal;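 also: score merges 667 nm spot intensity and signal to noise from triplicate slides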
[5] = molecular target: Neurogenic locus notch homolog protein 2 (Homo sapiens) (UniProt Q04721); assay: small molecules binding Notch2 protein – biochemical, small-molecule microarray, 635 nm fluorescence, stem cell growth factors, primary screen (AID 1073); settings: higher = more signal
[6] = molecular target: Pro-neuregulin-1, membrane-bound isoform (Homo sapiens) (UniProt Q02297); assay: small molecules binding neuregulin-1 protein – biochemical, small-molecule microarray, fluorescence 635/667, psychiatric disease protein project, primary screen (AID 1075); settings: NRG1 binding, 635 nm fluorescence, higher = more signal;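 also: score combines 667 nm spot fluorescence with signal to noise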
Chain of Pro-neuregulin-1, membrane-bound isoform (Homo sapiens) (Q02297 whole entry, looked up, the tested form may be a part, canonical isoform): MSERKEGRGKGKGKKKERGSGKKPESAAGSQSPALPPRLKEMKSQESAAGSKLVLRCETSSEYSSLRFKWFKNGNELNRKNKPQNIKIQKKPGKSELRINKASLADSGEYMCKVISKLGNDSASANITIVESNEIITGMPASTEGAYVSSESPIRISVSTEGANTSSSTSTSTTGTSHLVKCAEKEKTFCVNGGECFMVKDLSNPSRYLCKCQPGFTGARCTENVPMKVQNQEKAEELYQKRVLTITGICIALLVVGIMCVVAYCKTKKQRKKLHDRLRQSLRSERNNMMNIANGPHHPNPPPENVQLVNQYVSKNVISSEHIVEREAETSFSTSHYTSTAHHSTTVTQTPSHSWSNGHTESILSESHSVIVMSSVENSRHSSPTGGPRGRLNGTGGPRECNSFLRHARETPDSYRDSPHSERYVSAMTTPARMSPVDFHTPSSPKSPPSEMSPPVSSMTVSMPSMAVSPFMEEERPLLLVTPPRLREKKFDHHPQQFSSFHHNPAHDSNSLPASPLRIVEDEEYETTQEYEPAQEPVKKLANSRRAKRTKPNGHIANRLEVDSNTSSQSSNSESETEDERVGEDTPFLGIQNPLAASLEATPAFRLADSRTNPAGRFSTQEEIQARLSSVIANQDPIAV

[7] = test system: Neuregulin-1 EGF-like domain; assay: small molecules binding NRG1 EGF domain – biochemical, small-molecule microarray, 635 nm fluorescence, primary screen (AID 1081); settings: higher = more signal;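 also: binding of the protein to compounds printed on small-molecule microarray slides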
[8] = FRG1 expression reporter modulators in myotubes – cell-based, C2C12 myotubes, firefly/Renilla luciferase, luminescence, FRG1 inhibition for FSHD, primary screen (AID 1084); settings: FRG1 promoter luciferase, higher = more signal, called active from +8 up or from −8 down
[9] = small molecules captured by biotinylated probe aFST – biochemical, small-molecule microarray, fluorescence 635/667, stem cell growth factor project, primary screen (AID 1086); settings: higher = more signal;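 also: score merges 667 nm fluorescence with signal-to-noise of each printed compound spot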
[10] = binders of probe aHhip on microarray, primary screen, stem cell growth factor project, biochemical, small-molecule microarray, fluorescence 635/667 (AID 1087); settings: higher = more signal;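 also: score merges spot fluorescence at 667nm with spot signal to noise ratio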
[11] = test system: PRMT1 (protein arginine N-methyltransferase 1); assay: small molecules binding arginine methyltransferase PRMT1 – biochemical, small-molecule microarray, 635 nm fluorescence, primary screen (AID 1088); settings: higher = more signal;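 also: binding of Prmt1 protein to compounds spotted on small-molecule microarray slides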
[12] = growth effects on S. cerevisiae YJM789 – YJM789 clinical isolate, OD600, 24 h, basal, primary screen (AID 1089); settings: higher = more signal, called active from +8 up or from −8 down;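 also: growth of clinical yeast isolate S. cerevisiae YJM 789 seeded 1000 cells per well; test concentration not given here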
[13] = S. pombe growth modifiers, basal conditions – strain 972, OD600, 24 h, no modulator, primary screen (AID 1090);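 also: basal condition with compound alone and no growth modifier present; test concentration not given here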; settings: S. pombe 972 growth, higher = more signal, called active from +8 up or from −8 down
[14] = budding yeast growth modifiers under rapamycin – strain BY4716, OD600, 96 h, primary screen (AID 1091); also: test concentration not given here; settings: S. cerevisiae BY4716 + rapamycin, higher = more signal, called active from +8 up or from −8 down
[15] = molecular target: Torsin-1A-interacting protein 2 (Homo sapiens) (UniProt Q8NFQ8); assay: small molecules binding lysate-expressed LULL1 – cell lysate, human LULL1 lysate, 635/667 nm fluorescence, primary screen (AID 1092); settings: small-molecule microarray, hLULL1 lysate binding, 635 nm fluorescence; higher = more signal;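 also: probe is lysate of COS7 cells overexpressing human LULL1; score merges per-feature 667 nm fluorescence with signal-to-noise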
Chain of Torsin-1A-interacting protein 2 (Homo sapiens) (Q8NFQ8 whole entry, looked up): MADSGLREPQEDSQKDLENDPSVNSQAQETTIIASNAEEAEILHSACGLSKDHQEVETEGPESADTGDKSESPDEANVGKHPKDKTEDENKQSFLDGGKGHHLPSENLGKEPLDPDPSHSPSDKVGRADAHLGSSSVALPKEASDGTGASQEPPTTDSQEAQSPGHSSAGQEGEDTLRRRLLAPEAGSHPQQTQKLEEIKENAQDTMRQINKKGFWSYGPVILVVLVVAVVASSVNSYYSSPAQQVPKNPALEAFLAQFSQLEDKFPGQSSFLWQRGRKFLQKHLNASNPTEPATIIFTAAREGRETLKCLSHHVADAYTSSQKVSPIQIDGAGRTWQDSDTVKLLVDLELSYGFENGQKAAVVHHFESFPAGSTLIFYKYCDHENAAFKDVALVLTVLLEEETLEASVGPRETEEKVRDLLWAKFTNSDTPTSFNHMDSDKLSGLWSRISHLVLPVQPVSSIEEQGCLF

[16] = optical density change of DRC41 E. coli – strain DRC41, OD650, 24 h, E. coli filamentation project, primary screen (AID 1093);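 also: MC1000 strain lacking acrAB efflux and sulA so SOS filamentation is blocked; test concentration not given here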; settings: E. coli DRC41 growth, higher = more signal, called active from +8 up or from −8 down
[17] = probe aLefty2 binding to arrayed compounds – biochemical, biotinylated probe, 635/667 nm fluorescence, primary screen (AID 1094); settings: small-molecule microarray, higher = more signal;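 also: score merges spot fluorescence near 667 nm with spot signal-to-noise ratio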
[18] = test system: Noggin (protein binding on small-molecule microarray); assay: small molecules binding Noggin protein – biochemical, 635/667 nm fluorescence, primary screen (AID 1095); settings: 635 nm fluorescence, higher = more signal;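 also: score merges 667 nm feature fluorescence with signal to noise over triplicate slides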
[19] = molecular target: Neurogenic locus notch homolog protein 3 (Homo sapiens) (UniProt Q9UM47); assay: small molecules binding NOTCH3 protein – biochemical, 635/667 nm fluorescence, primary screen (AID 1096); settings: small-molecule microarray, 635 nm fluorescence, higher = more signal
Chain of Neurogenic locus notch homolog protein 3 (Homo sapiens) (Q9UM47 whole entry, looked up): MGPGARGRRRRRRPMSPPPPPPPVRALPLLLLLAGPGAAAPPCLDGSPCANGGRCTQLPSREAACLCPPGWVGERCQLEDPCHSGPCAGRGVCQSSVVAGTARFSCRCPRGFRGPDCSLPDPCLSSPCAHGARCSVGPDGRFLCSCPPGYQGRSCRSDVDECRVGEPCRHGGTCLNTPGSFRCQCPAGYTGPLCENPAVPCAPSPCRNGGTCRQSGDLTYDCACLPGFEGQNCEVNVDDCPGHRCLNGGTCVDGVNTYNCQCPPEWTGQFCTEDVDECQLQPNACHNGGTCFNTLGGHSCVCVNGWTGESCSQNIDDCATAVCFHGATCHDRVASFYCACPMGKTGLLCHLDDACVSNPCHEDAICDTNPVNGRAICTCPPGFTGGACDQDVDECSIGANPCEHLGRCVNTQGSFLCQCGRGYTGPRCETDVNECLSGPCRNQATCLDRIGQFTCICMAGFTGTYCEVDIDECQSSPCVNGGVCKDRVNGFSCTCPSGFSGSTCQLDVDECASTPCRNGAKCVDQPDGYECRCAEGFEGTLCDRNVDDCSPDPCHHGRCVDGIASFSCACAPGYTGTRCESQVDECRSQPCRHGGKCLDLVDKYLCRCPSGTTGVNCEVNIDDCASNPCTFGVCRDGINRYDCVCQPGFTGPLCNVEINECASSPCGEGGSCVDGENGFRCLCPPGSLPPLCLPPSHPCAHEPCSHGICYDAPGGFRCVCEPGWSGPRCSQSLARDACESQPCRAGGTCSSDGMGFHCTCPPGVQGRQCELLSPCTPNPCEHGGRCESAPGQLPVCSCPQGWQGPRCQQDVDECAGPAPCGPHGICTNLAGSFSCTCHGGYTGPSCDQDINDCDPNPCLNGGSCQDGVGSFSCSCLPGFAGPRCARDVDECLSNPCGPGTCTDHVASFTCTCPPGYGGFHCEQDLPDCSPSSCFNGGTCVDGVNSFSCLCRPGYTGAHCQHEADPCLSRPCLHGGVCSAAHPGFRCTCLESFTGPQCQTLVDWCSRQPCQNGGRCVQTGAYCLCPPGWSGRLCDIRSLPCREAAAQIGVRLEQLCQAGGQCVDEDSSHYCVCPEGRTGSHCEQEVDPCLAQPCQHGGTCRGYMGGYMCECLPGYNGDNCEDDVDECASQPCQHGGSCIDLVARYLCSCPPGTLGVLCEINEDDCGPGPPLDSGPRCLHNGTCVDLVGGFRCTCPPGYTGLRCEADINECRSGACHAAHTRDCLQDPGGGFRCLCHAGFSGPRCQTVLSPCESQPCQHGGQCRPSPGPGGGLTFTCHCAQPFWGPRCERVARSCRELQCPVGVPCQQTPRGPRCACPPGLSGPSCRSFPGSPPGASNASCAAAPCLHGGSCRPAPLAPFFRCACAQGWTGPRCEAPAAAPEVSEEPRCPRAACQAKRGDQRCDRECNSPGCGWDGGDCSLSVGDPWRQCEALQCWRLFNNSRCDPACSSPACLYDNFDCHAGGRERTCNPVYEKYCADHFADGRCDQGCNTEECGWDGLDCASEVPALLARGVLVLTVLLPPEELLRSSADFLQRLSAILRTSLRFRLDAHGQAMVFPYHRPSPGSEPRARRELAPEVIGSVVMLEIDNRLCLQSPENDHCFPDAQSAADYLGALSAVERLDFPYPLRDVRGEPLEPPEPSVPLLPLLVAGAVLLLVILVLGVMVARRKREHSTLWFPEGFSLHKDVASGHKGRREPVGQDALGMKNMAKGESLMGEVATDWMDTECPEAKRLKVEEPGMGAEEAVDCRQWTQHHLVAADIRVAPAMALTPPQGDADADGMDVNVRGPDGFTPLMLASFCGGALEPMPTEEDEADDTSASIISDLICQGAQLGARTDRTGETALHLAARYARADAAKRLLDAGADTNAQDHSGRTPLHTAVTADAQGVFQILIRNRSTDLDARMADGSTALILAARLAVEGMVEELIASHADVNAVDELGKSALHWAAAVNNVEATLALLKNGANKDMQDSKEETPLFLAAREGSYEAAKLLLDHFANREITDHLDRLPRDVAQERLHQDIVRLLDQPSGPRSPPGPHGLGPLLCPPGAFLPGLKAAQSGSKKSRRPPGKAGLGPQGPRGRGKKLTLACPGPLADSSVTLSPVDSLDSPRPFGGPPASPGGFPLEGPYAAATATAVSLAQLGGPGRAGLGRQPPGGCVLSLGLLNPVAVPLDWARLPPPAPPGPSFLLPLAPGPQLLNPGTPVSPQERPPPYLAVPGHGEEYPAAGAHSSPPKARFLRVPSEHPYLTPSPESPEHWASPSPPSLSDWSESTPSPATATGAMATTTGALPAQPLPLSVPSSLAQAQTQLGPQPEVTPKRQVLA

[20] = probe aEGFR binding to arrayed compounds – biochemical, biotinylated probe, 635/667 nm fluorescence, primary screen (AID 1097); settings: small-molecule microarray, higher = more signal;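 also: probe is a biotinylated anti-EGFR antibody binding compounds printed on slides; score combines fluorescence near 667 nm and signal to noise of each spot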

Structure (SMILES) | composite z-score [1] | composite z-score [2] | composite z-score [3] | composite z-score [4] | composite z-score [5] | composite z-score [6] | composite z-score [7] | z-score [8] | composite z-score [9] | composite z-score [10] | composite z-score [11] | z-score [12] | z-score [13] | z-score [14] | composite z-score [15] | z-score [16] | composite z-score [17] | composite z-score [18] | composite z-score [19] | composite z-score [20]
Cc1ccc(S[C@]2(C(=O)NCCCN(C)C)CC(=O)N(Cc3ccccc3C(F)(F)F)[C@@H]2c2ccc(CO)cc2I)cc1 | -0.73 | -0.0283 | -0.21 | -0.211 | -0.733 | 1.51 | 1.13 | 0.241 (inactive) | 0.216 | -0.54 | 0.349 | -1.34 (inactive) | -3.27 (inactive) | 0.0267 (inactive) | 3.18 | -0.328 (inactive) | -0.323 | -0.496 | -0.174 | -0.378
NC(=O)N1C(=O)C2C(C1=O)C1C=C(CCCO)C2C(c2ccc(CN3CCCC3)cc2)N1Cc1cc2c(cc1Br)OCO2 (stereo not given) | 0.117 | 0.19 | -0.0909 | -0.0906 | -0.362 | -0.311 | 0.626 | -0.905 (inactive) | -0.369 | -0.476 | 0.964 | -2.23 (inactive) | -0.251 (inactive) | -0.665 (inactive) | 0.835 | 0.181 (inactive) | -0.128 | 0.208 | -0.788 | -0.211
C=C(C)[C@@H]1CC=C(C(O)C2C=CC3C(=O)N(C)C(=O)C3N2Nc2ccc([N+](=O)[O-])cc2[N+](=O)[O-])CC1 (stereo not given in full) | 0.661 | 0.294 | -0.144 | 0.431 | 1.68 | 1.74 | 1.36 | 0.404 (inactive) | 1.46 | -0.0003 | 1.32 | 0.513 (inactive) | 1.79 (inactive) | 0.966 (inactive) | 3.52 | -0.476 (inactive) | 0.519 | 0.263 | 1.07 | 0.358
CCOC(=O)C[C@H]1[C@H](OC(=O)c2ccccc2-c2ccccc2)[C@@H](NC(=O)C2CCCCC2)c2cc(OCCCO)ccc2N1C(=O)c1ccc2ccccc2n1 | -0.484 | 0.0817 | -0.0594 | 0.53 | 0.813 | 0.388 | 0.825 | 0.396 (inactive) | 0.512 | -0.0296 | 1.39 | 0.362 (inactive) | 0.233 (inactive) | 0.495 (inactive) | 1.34 | -1.06 (inactive) | 0.0569 | 0.431 | 0.89 | 0.0754
COCC(=C=CC[C@H](O)c1ccccc1OCCO)C[C@H](O)COCc1ccccc1 | -0.287 | 0.584 | -0.0004 | 1.3 | 0.41 | 1.22 | 0.571 | 0.291 (inactive) | 0.092 | 0.107 | 1.55 | -0.16 (inactive) | -1.15 (inactive) | -0.619 (inactive) | 2.71 | -0.111 (inactive) | -0.0113 | 0.513 | 0.271 | 0.312
CCN(CC)c1ccc(N2CC=CC34O[C@@H]5C=CCCOC(=O)C5[C@H]3C(=O)N(C(C)CO)[C@@H]4C2=O)cc1 (stereo not given in full) | 0.221 | 0.864 | -0.0627 | -0.227 | -0.371 | 0.415 | 1.36 | 0.725 (inactive) | -0.0426 | -0.34 | 1.05 | -1.01 (inactive) | -1.6 (inactive) | -0.399 (inactive) | 2.11 | -0.42 (inactive) | 0.0815 | 0.524 | 0.61 | -0.0702
COC(=O)C1(Cc2ccccc2)C=C2C(=C(C)C(=O)C2C)CN1 (stereo not given) | 0.601 | 0.158 | -0.0032 | 0.137 | 1.01 | 0.643 | 0.635 | 0.0369 (inactive) | 0.66 | -0.199 | -0.467 | -1.06 (inactive) | 0.163 (inactive) | -0.0472 (inactive) | 2.04 | -0.366 (inactive) | 0.732 | -0.233 | -0.016 | -0.0146
COc1ccc([Si](C)(C)[C@@H]2[C@@H](CC(=O)N(CCO)Cc3ccccc3)O[C@]3(C(=O)N(Cc4ccc(I)cc4)c4ccccc43)[C@H]2C)cc1 | 0.44 | 1.2 | -0.0403 | 0.0554 | 0.512 | 0.136 | 0.83 | -2.04 (inactive) | 0.621 | 1 | 1.55 | 0.383 (inactive) | 1.53 (inactive) | 2.57 (inactive) | -0.0159 | 1.26 (inactive) | 0.408 | 1.63 | 1.12 | 0.338
COC(=O)[C@@]1(Cc2ccc(F)cc2)[C@H]2c3cc(C(=O)N4CCCC4)n(CCc4ccccn4)c3C[C@H]2CN1C(=O)c1ccccc1 | 0.319 | -0.439 | 0.165 | 0.124 | 1.43 | 1.8 | 1.4 | 1.23 (inactive) | 0.858 | -0.201 | -0.63 | -0.0526 (inactive) | 0.804 (inactive) | 0.414 (inactive) | 2.89 | -0.223 (inactive) | 0.181 | -0.701 | 0.572 | -0.164
C=CCC(OC(C)=O)[C@@H]1[C@@H](N(Cc2ccc(-c3cccc(C(F)(F)F)c3)o2)C(=O)Cc2ccc(F)cc2)c2cc(OCCCO)ccc2N1C(=O)Cc1ccc2ccccc2c1 (stereo not given in full) | 0.136 | -0.648 | -0.129 | 0.53 | -0.349 | -0.257 | -0.285 | 0.116 (inactive) | -0.106 | -0.212 | -0.783 | -0.554 (inactive) | 0.181 (inactive) | -0.669 (inactive) | -0.199 | -1.01 (inactive) | -0.118 | -0.244 | -0.855 | -0.125
